# Results from PubChem BioAssay.
# The source made the active and inactive calls.
# Columns and labels:
# [1] = anti-His antibody binders, primary screen, artefact control for SMM control protein annotation, biochemical, small-molecule microarray, 635 nm fluorescence (AID 1128); conditions: anti-His Alexa647 antibody binding, higher = more signal;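 also: score merges feature fluorescence with signal-to-noise for each printed compound spot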
# [2] = system: Human papillomavirus type 1a E7 protein (residues 1-88); experiment: HPV1a E7 small-molecule binders, primary screen, biochemical, small-molecule microarray, residues 1-88, 635 nm (AID 1129); conditions: small-molecule microarray binding, fluorescence 635 nm; higher = more signal
# [3] = biological target: Focal adhesion kinase 1 (Homo sapiens) (UniProt Q05397); experiment: small-molecule microarray binders of FAK, primary screen, biochemical, 635/667 nm fluorescence, BSA, DTT (AID 1130); conditions: PTK2 binding, 635 nm fluorescence, higher = more signal;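 also: composite of spot emission at 667 nm and signal to noise over triplicate slides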
# [4] = system: Fibrinogen (Alexa647-labelled); experiment: fibrinogen binders on compound microarrays, profiling panel, artefact control for SMM control-protein annotation, biochemical, small-molecule microarray, 635/667 nm fluorescence (AID 1131); conditions: fibrinogen-A647 binding fluorescence, higher = more signal;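 also: z-score merges 667 nm fluorescence with per-spot signal-to-noise over triplicate slides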
# [5] = biological target: Follistatin (Homo sapiens) (UniProt P19883); experiment: follistatin binders on small-molecule microarrays, primary screen, biochemical, small-molecule microarray, 635/667 nm fluorescence (AID 1132); conditions: FST binding, 635 nm fluorescence, higher = more signal
# [6] = biological target: Fibroblast growth factor 2 (Homo sapiens) (UniProt P09038); experiment: FGF2 binders on small-molecule microarrays, primary screen, biochemical, small-molecule microarray, 635/667 nm fluorescence (AID 1133); conditions: small-molecule microarray binding, FGF2, fluorescence 635/667; higher = more signal
# [7] = mitochondrial membrane potential change in A549 cells, profiling panel, cell-based, JC-1 fluorescence, basal, 24 h, 100 nL (AID 1138); conditions: higher = more signal;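 also: A549 lung adenocarcinoma cells under basal conditions with no added stimulus; test concentration not given here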
# Lefty1 = Lefty1 binders on small-molecule microarrays, primary screen, biochemical, small-molecule microarray, 635/667 nm fluorescence (AID 1139); conditions: small-molecule microarray binding, fluorescence 635/667; higher = more signal
# [8] = system: wheat germ agglutinin (Triticum aestivum), Alexa647-labelled; experiment: wheat germ agglutinin binders on compound microarrays, profiling panel, artefact control for SMM control-protein annotation, biochemical, small-molecule microarray, 635/667 nm fluorescence (AID 1140); conditions: WGA-A647 binding, 635 nm fluorescence, higher = more signal;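 also: score merges 667 nm feature emission with signal to noise over triplicate slides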
# [9] = biological target: Luciferin 4-monooxygenase (Photinus pyralis) (UniProt P08659); experiment: firefly luciferase enzyme inhibitors, primary screen, biochemical, luminescence, purified enzyme, 2006 set (AID 1141); conditions: SteadyGlo luminescence, 30 min, higher = more signal, called active from +8 up or from −8 down;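 also: cell-free assay with purified firefly luciferase at 100 ng per well in PBS; test concentration not given here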
# Luciferin 4-monooxygenase (Photinus pyralis), sequence (P08659 whole entry, looked up): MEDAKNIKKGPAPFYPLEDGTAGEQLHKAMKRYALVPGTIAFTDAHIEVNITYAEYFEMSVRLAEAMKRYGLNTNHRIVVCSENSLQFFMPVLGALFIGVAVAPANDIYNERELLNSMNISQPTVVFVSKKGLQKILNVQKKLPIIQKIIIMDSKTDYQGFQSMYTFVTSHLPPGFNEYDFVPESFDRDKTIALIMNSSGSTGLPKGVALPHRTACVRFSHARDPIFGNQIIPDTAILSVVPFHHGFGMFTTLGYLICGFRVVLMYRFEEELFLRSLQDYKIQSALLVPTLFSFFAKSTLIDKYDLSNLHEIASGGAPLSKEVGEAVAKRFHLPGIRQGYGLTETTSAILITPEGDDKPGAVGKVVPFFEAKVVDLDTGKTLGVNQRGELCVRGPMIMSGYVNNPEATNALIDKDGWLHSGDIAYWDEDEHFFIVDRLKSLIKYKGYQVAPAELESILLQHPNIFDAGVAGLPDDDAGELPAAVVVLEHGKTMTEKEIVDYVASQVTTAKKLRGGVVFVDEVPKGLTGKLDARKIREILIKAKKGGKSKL
# Focal adhesion kinase 1 (Homo sapiens), sequence (Q05397 whole entry, looked up): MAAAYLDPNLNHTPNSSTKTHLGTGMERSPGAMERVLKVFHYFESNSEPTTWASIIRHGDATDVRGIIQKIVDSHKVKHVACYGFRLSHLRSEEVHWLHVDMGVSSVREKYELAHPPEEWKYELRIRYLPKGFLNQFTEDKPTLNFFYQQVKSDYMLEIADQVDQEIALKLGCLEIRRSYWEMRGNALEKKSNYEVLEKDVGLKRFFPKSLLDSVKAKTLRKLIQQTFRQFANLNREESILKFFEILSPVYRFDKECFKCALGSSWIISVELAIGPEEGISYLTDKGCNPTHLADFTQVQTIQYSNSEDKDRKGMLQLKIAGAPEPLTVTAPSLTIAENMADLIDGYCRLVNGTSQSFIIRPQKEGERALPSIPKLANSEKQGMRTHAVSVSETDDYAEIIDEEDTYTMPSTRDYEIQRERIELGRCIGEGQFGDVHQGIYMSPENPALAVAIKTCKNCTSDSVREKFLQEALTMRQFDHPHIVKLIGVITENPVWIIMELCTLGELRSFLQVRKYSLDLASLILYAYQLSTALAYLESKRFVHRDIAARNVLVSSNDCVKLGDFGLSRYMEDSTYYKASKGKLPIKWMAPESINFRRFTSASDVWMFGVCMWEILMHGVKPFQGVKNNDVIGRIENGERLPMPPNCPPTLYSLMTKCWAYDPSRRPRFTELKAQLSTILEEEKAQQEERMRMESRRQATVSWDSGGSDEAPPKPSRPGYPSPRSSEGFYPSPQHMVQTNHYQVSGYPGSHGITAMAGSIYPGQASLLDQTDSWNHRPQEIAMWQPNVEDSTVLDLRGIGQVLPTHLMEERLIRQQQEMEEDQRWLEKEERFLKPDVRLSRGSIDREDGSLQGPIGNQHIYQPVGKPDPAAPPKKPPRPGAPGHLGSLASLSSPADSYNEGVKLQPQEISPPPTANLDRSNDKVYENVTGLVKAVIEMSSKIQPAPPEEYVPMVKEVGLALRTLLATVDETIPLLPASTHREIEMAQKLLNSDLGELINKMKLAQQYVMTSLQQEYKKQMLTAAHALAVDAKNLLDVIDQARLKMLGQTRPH
# Follistatin (Homo sapiens), sequence (P19883 whole entry, looked up): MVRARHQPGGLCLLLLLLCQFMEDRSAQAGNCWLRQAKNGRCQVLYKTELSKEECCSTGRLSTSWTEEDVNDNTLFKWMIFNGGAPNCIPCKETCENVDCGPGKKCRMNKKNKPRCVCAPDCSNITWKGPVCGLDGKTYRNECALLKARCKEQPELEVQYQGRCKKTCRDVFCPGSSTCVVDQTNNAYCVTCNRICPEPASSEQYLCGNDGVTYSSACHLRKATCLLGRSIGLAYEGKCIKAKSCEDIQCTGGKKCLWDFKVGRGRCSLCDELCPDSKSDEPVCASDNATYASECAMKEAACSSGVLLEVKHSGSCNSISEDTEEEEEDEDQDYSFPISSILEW
# Fibroblast growth factor 2 (Homo sapiens), sequence (P09038 whole entry, looked up): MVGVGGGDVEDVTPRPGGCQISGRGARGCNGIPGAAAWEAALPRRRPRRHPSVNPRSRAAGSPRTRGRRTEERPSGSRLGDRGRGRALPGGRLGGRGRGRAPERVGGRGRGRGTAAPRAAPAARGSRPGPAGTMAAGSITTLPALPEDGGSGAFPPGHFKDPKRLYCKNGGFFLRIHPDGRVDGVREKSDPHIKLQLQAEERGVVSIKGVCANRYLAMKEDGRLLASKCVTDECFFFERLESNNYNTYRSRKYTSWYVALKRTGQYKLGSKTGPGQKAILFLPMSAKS
Compound,composite z-score [1],composite z-score [2],composite z-score [3],composite z-score [4],composite z-score [5],composite z-score [6],z-score [7],composite z-score (Lefty1),composite z-score [8],z-score [9]
COCCOC(=O)N1C(=O)[C@@]2(c3cc(C#Cc4ccc(OC)cc4)ccc31)[C@H](c1ccc(O)cc1)N1[C@H](c3ccccc3)[C@H](c3ccccc3)OC(=O)[C@H]1[C@@H]2C(=O)N1CCN(c2ncccn2)CC1,1.23,1.18,0.351,0.624,1.36,0.712,-0.863,0.604,0.584,0.384 (inactive)
C=CC[C@@]1(C(=O)NCc2ccccc2)N=C(c2ccc(OCCCO)cc2)O[C@@H]1c1ccccc1CN=[N+]=[N-],1.8,1.22,1.06,0.995,1.29,-0.204,0.903,-0.0518,0.888,-0.876 (inactive)
O=C(NCCN1CCOCC1)[C@@H]1c2ccccc2C(=O)N(Cc2cc(F)cc(C(F)(F)F)c2)[C@H]1c1ccc(CO)cc1,0.195,0.0794,0.205,-0.732,0.687,-0.77,2.17,0.314,-0.254,-0.183 (inactive)
O=C(N1CCCCC1)[C@]1(CCS(=O)(=O)c2ccccc2)N=C(c2ccc(OCCCO)cc2)O[C@@H]1c1ccccc1,3.05,1.22,1.29,0.949,1.18,0.619,-0.913,0.211,1.31,-0.149 (inactive)
COCCn1c(C(=O)N(C)C)cc2c1C[C@H]1CN(C(=O)c3ccccc3)[C@@](Cc3ccc(F)cc3)(C(=O)OC)[C@@H]21,2.3,1.1,0.169,0.485,0.134,-0.158,0.33,-0.0481,1.11,-0.663 (inactive)
CCN(CC)c1ccc(N2CC=CC34O[C@@H]5/C=C\CCCOC(=O)C5[C@H]3C(=O)N(CCCO)[C@@H]4C2=O)cc1 (stereo not given in full),1.54,-0.231,-0.426,-0.928,-1.05,-0.942,0.614,-0.5,-0.137,-0.826 (inactive)
CCOC(=O)C[C@H]1[C@H](OC(=O)c2cc3ccccc3oc2=O)[C@@H](NC(=O)c2ccc3ccccc3c2)c2cc(OCCCO)ccc2N1C(=O)c1ccccc1,0.138,1.2,0.482,0.414,1.08,0.512,-0.59,1.09,0.357,0.151 (inactive)
COCCOC(=O)N1C(=O)[C@@]2(c3cc(C#Cc4ccc(OC)cc4)ccc31)[C@H](c1ccc(OCCO)cc1)N1[C@H](c3ccccc3)[C@H](c3ccccc3)OC(=O)[C@H]1[C@@H]2C(=O)N1CCc2cc(OC)c(OC)cc2C1,0.512,1.08,0.272,-0.122,1.25,1.24,-1.35,1.13,-0.12,-0.584 (inactive)
C=CCNC(=O)[C@@H]1[C@H]2C(=O)O[C@H](c3ccccc3)[C@H](c3ccccc3)N2[C@H](c2ccccc2OCCO)[C@@]12C(=O)N(C(=O)OCCOC)c1ccc(C#CCC(C(=O)OC)C(=O)OC)cc12,1.39,1.23,1.25,0.896,1.04,1.42,-0.453,1.11,1.12,0.112 (inactive)
COC(=O)[C@@]1(Cc2ccccc2)[C@H]2c3cc(C(=O)N(C)C)n(Cc4ccccc4)c3C[C@H]2CN1C(=O)c1ccccc1,1.21,1.13,0.614,0.839,0.241,-0.605,0.458,-0.0169,1.04,1.66 (inactive)
CCCCCCC#C[Si](O[C@H](c1ccccc1)c1cn([C@H](C)c2ccccc2)nn1)(C(C)C)C(C)C,0.475,0.386,-0.159,0.574,0.441,0.555,3.27,0.547,0.144,0.425 (inactive)
C=C(CCCC)C(=O)CC[C@H](OC(C)=O)c1ccc(CO)o1,-0.273,0.228,-0.0408,-0.332,1.03,0.361,-0.0332,0.861,-0.276,-1.77 (inactive)
O=C1OCC=C[C@H]2OC34C=CCN(c5ccc6ccccc6c5)C(=O)[C@H]3N(CCO)C(=O)[C@@H]4[C@@H]12 (stereo not given in full),0.0061,-0.785,-0.415,-1.22,-1.05,-2.06,1.51,-0.455,-1.18,-0.646 (inactive)
O=C1[C@H]2C=C(Br)[C@H](C[C@@H]2OCCOCCO)[C@@]12CO2,0.141,0.314,-0.0415,0.138,-0.864,0.179,-0.271,0.199,-0.0695,0.582 (inactive)
C=CCN1C(=O)[C@@]2(O[C@@H](CCO)[C@H]([Si](C)(C)c3ccc(OC)cc3)[C@H]2C)c2cc(N3C(=O)COc4ccccc43)ccc21,1.52,1.02,0.346,0.578,0.25,0.27,-0.839,0.0865,0.577,-0.401 (inactive)
CCCCC(=C=CC[C@H](O)c1ccccc1OCCO)C[C@H](O)c1cc(Cl)cc(Cl)c1O,1.02,0.955,0.305,0.517,0.698,0.28,-0.343,0.249,0.0162,-1.27 (inactive)
COC(=O)[C@@]1(Cc2ccc(F)cc2)[C@H]2c3cc(C(=O)N(C)C)n(CCc4c[nH]c5ccc(OC)cc45)c3C[C@H]2CN1C(=O)c1ccccc1,-0.0359,1.25,0.827,1.04,-0.49,-1.09,-1.79,-1.41,1.37,0.158 (inactive)
C=CC[C@]1(C(=O)NCCN2CCOCC2)N=C(c2ccc(OCCCO)cc2)O[C@H]1c1ccccc1N=[N+]=[N-],1.5,1.16,0.0147,0.772,1.32,0.931,0.98,-0.367,0.455,-8.62 (active)
CN(C)CCCCCCNC(=O)[C@@H]1C[C@@H]2C(=O)N[C@@H](Cc3ccccc3)C(=O)N2[C@@H]1c1cccc(OCCO)c1,2.13,1.05,1.81,0.105,0.699,0.886,-0.37,0.729,0.346,-0.0196 (inactive)
COCCOC(=O)N1C(=O)[C@@]2(c3cc(C#CCCO)ccc31)[C@H](C(=O)NC[C@H](O)c1ccccc1)[C@H]1C(=O)O[C@H](c3ccccc3)[C@H](c3ccccc3)N1[C@@H]2c1ccc(OCCO)cc1,0.714,1.18,1,0.951,1.28,1.24,-1.27,1.42,0.246,-1.09 (inactive)
C=CCN1Cc2ccccc2C[C@@]2(COC(c3ccc(OCCCO)cc3)=N2)C1=O,0.131,1.2,0.92,0.526,1.15,0.788,1.67,0.374,0.41,-1.62 (inactive)
O=C(NCC(O)CO)[C@@]1(Cc2ccccc2)COC(c2ccc(OCCCO)cc2)=N1 (stereo not given in full),0.0139,0.0528,0.216,0.531,-0.453,0.0393,-0.165,-0.743,0.488,0.37 (inactive)
O=C1C2C=CC(C(O)c3ccc(Br)cc3)N(n3cnnc3)C2C(=O)N1Cc1ccccc1 (stereo not given),0.648,1.16,0.407,0.974,0.722,0.298,-0.901,0.425,1.15,1.66 (inactive)
O=c1cccc(-c2ccccc2)o1,-0.192,-0.377,0.192,-0.468,0.145,-0.417,0.103,-0.57,0.143,0.616 (inactive)
O=C(NCC(F)(F)F)[C@@H]1c2ccccc2C(=O)N(Cc2ccccc2)[C@H]1c1ccc(CO)cc1,1.52,-1.3,-0.813,-1.17,-1.25,-1.34,0.764,-1.57,-0.595,-0.363 (inactive)
COCC1=C([C@H](O)CCc2ccccc2)[C@H](CO)[C@@H]2C(=O)N(Cc3ccccc3)C(=O)[C@@H]2C1,-0.219,-0.0814,0.0916,0.292,0.444,0.0451,0.68,0.448,0.131,0.24 (inactive)
CC(C)NC(=O)[C@@]1(c2ccc([N+](=O)[O-])cc2)CC(=O)N(C(C)C)[C@@H]1c1ccc(CO)cc1,0.0052,-0.0933,-1.05,-0.961,-0.849,-1.23,1.3,-0.554,0.516,-0.979 (inactive)
